In the library only some 4.1% were active in any assay of this set; here they are far more common.
A1 inh: caspase 3/7 activation in MEF A1-2A-BIM cells, primary screen, A1 inhibitor project, cell-based, luminescence, HTS; Caspase-Glo 3/7 luminescence, 3 h; percent of clofoctol response, vehicle zero; caspase activation, % (test concentration not listed); 330,000 tested, 0.066% active; AID 2462, 2010;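 active = over half of replicate activation scores above 10%, or exactly half above 10 with the replicate mean above 10; inconclusive = replicate mean below 10 yet half the replicates above 10; inactive = over half of replicates below 10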
CSC inhib: cancer stem cell viability inhibitors, primary screen, luminescence | inhibition, % at 7.5 µM | cancer stem cell-like cells viability | AID 2717, 2010 | 300,000 tested, 1.1% active; in the data active = inhibition above about 75%; inconclusive = no clear call, values can overlap the other calls; tested in HMLE shEcad cells
Mdm2 MdmX PPI: inhibitors of human Mdm2-MdmX association, primary screen, cell-based, luminescence, split luciferase, SaOS-2, uHTS. AID 485346, 2010. 330,000 tested, 3% active. SaOS-2 split-luciferase Mdm2/MdmX complementation. Protein Mdm4 (Homo sapiens) + E3 ubiquitin-protein ligase Mdm2 (Homo sapiens), …. inhibition, % at 8 µM;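 active = inhibition of at least 50% at 8 µM in the primary screen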
Target sequence (O15151 whole entry, looked up): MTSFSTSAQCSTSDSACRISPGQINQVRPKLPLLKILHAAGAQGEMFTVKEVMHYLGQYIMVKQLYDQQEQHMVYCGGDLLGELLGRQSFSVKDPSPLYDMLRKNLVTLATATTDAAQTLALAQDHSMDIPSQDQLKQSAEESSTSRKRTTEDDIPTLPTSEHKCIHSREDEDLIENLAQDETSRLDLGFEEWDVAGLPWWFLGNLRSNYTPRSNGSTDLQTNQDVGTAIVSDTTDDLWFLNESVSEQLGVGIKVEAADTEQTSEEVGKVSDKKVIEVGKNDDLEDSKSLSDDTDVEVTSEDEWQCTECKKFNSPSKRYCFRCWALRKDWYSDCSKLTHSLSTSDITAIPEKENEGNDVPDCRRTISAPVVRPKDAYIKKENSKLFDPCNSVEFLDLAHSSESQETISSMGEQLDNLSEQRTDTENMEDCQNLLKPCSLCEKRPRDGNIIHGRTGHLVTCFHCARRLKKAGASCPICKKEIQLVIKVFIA
Target sequence (Q00987 whole entry, looked up): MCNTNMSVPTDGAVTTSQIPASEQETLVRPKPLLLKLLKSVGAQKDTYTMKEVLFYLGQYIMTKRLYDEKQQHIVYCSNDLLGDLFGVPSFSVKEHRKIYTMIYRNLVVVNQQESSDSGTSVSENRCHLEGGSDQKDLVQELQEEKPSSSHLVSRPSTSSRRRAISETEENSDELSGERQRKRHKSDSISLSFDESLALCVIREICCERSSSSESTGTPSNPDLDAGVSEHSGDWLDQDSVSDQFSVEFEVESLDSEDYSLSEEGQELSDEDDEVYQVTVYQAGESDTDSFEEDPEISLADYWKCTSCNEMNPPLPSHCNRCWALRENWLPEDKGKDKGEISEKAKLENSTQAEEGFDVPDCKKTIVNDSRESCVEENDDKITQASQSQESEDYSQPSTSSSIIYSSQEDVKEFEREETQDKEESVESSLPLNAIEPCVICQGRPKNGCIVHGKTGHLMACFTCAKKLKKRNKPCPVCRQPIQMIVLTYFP
aSyn UTR inh: MLPCN primary screen, SNCA 5' untranslated region | inhibition, % (tested at 7.5 µM) | alpha-synuclein 5'UTR reporter, inhibitor activity | 300,000 tested, 0.82% active | AID 1813, 2009; in the data active = inhibition above about 60%; inconclusive = no clear call, values can overlap the other calls;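 also: H4 neuroglioblastoma cells stably carrying SNCA 5'UTR luciferase fusion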
Beta cell apopt: inhibitors of cytokine-induced beta cell apoptosis, primary screen, luminescence; INS-1E cytokine-induced death, ATP luminescence, 48 h; percent of positive-control rescue, neutral wells zero; protection from apoptosis, % (test concentration not listed); 300,000 tested, 0.8% active; AID 435005, 2010;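 active = Every replicate reaches about 75%, or at least half do and their mean reaches it too, limit read from the data; inconclusive = At least half of replicates reach the limit but their mean does not; inactive = Under half of replicates reach the limit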;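 also: higher means more ATP so stronger rescue from cytokine killing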
Mdm2 MdmX conf: Mdm2-MdmX complex disruptors, retested hits, confirmation, luminescence, single concentration; Mdm2-MdmX binding, luminescent assay; inhibition, % at 8 µM; AID 489028, 2010; shares compounds with Mdm2 MdmX PPI; 10,000 tested, 55% active; in the data active = inhibition above about 40%
Full FLuc ctr: full-length luciferase signal inhibition, confirmation, counter-screen for Mdm2/MdmX interaction inhibitor project, cell-based, single concentration, SaOS-2; shares compounds with Mdm2 MdmX PPI; SaOS-2 full-length luciferase counterscreen, luminescence; inhibition, % at 8 µM; 6,200 tested, 77% active; AID 504607, 2011;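 active = mean inhibition at 8 µM reaching about 37%, which flags the compound as non-specific, limit read from the data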;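 also: p53-null SaOS-2 cells with luciferase driven by a doxycycline-inducible promoter; compound on cells about two nights before reading with doxycycline added after day one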
Numbers stand for hits; . = inactive; ? = inconclusive; / = no result shown.

SMILES	A1 inh	CSC inhib	Mdm2 MdmX PPI	aSyn UTR inh	Beta cell apopt	Mdm2 MdmX conf	Full FLuc ctr
Cc1ccc(S(=O)(=O)c2c(N)n(-c3ccccc3)c3nc4ccccc4nc23)cc1	.	.	.	.	.	/	/
COc1ccc(CCNC(=O)c2cc3c(=O)n4ccccc4nc3n(CCCN3CCOCC3)c2=N)cc1	.	.	54	.	.	.	/
COC(=O)N1C(=O)[C@](Cc2ccccc2)(c2ccccc2)N1C(=O)OC	.	.	55.3	.	.	.	/
N#C/C(=C/c1ccc(F)cc1)c1nnc(NC(=O)c2ccccc2)s1	.	.	74	.	.	.	/
CCOc1ccc(NC(=O)Nc2cc(C(C)C)ccc2C)cc1	/	/	.	.	/	/	/
CC(CNC(=O)c1ccc(-c2ccccc2)cc1)CN(C)C (centres undefined)	.	/	.	.	.	/	/
CSc1ccc(-c2nnn(CC(=O)NCc3ccccc3)n2)cc1	.	.	.	.	.	.	/
Cc1cccc(CC(Cc2nc3ccccc3[nH]2)c2nc3ccccc3[nH]2)c1 (centres undefined)	.	.	75	.	.	.	/
O=C(c1ccccc1)N1CCN(CC(O)COc2cccc3ccccc23)CC1 (centres undefined)	.	.	.	.	.	/	/
CCCN=C1N(C)C[C@@H]2[C@@H]3C(=O)N(C)C(=O)[C@@H]3[C@](C)(C(=O)OC)N12	/	/	.	/	/	/	/
O=c1[nH]ncn1-c1ccccc1C(F)(F)F	.	.	.	.	.	/	/
O=C(NCc1csc2ccccc12)Nc1cc(Cl)cc(Cl)c1	.	.	69.1	.	.	.	/
CC(=O)Nc1ccc2[nH]c(C)cc(=O)c2c1	.	.	.	.	.	/	/
COc1ccc(CN2CCN(CC(O)Cn3c4ccccc4c4ccccc43)CC2)cc1 (centres undefined)	.	.	66.1	.	.	.	79.1
O=C(CCN1C(=O)/C(=C/c2ccccc2Cl)SC1=S)Nc1ccccn1	.	.	.	.	.	/	/
O=C(CSc1nnc(CNC(=O)c2cccs2)o1)Nc1cccc(Cl)c1	.	.	.	.	.	/	/
Clc1ccc(-c2csc3ncnc(Cl)c23)cc1	.	.	.	.	/	/	/
CN(Cc1ccc(F)cc1)S(=O)(=O)c1nnc(NC(=O)c2ccccc2)s1	.	.	.	.	.	/	/
O=[N+]([O-])c1cccc2ccc(/C=C/c3ccc(Cl)cc3)nc12	.	.	.	.	.	/	/
CC(=O)Nc1ccc(-c2cc(-c3ccc(NC(C)=O)cc3)nc(-c3ccc(NC(C)=O)cc3)n2)cc1	.	.	.	.	.	/	/
CC1=C(C(=O)OCCCBr)C(c2ccc3c(c2)OCO3)NC(=O)N1 (centres undefined)	.	.	.	.	.	/	/
Cc1cc(C)c(S(=O)(=O)NCC2CCC(C(=O)NCCCN3CCC(C)CC3)CC2)c(C)c1 (centres undefined)	.	.	51	.	.	.	/
CC(=O)Nc1ccc(S(=O)(=O)N2CCc3cc4c(cc3C2)OCCCO4)cc1	.	.	.	.	.	/	/
COc1ccc(Oc2c(Cl)cnn(-c3ccc(Cl)c(Cl)c3)c2=O)cc1	.	?	85	73	.	.	/
COc1cc(OC)c2c(-c3ccccc3)cc(=O)oc2c1C(CCN1CCCCC1)c1ccc(N(C)C)cc1 (centres undefined)	.	.	79	.	.	.	/
O=C1N/C(=N\N=C\c2cccnc2)SC1Cc1ccc(SC(F)F)cc1 (centres undefined)	.	99	64	?	88	72	44
COc1ccccc1CC(=O)N1CCN(c2ccccc2F)CC1	.	.	.	.	.	/	/
O=c1c(O[C@@H]2O[C@H](CO)[C@@H](O)[C@H](O)[C@H]2O)c(-c2ccc(O)c(O)c2)oc2cc(O)cc(O)c12	/	/	52	.	/	.	/
Cn1nc(-c2ccccc2)c(C(O)c2ccc(Cl)cc2)c1Cl (centres undefined)	.	.	.	.	.	/	/
O=C1NC(=S)N/C1=C/c1ccc2c(c1)OCO2	.	.	80	.	.	50	91

High-throughput results (PubChem BioAssay)
